Reference: PubChem BioAssay (NCI)
Compounds without any hit were thinned out: in the full panel of roughly 83,000, 20% have a hit.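 Compound tested at a single concentration for 48 hours in 96-well plates; a percent growth value below 10 was scored as active.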 Calls of active or inactive are those of the source.

How the values were obtained:
Assay in all cases: NCI-60 one-dose screen, 48 h (100 = growth as untreated, 0 = no growth, -100 = all killed)
[1] = tested on: NCI-H23 lung; details: 10 µM unless noted
[2] = tested on: NCI-H460 lung; details: 10 µM unless noted
[3] = tested on: 786-0 renal; details: 10 µM unless noted
[4] = tested on: DU-145 prostate; details: 10 µM unless noted
[5] = tested on: MDA-MB-231 breast; details: 10 µM unless noted
[6] = tested on: SF-268 CNS; details: 10 µM unless noted
[7] = tested on: SF-539 CNS; details: 10 µM unless noted
[8] = tested on: UACC-257 melanoma; details: 10 µM unless noted
[9] = tested on: HCT-15 colon; details: 10 µM
[10] = tested on: PC-3 prostate; details: 10 µM unless noted
[11] = tested on: SK-MEL-5 melanoma; details: 10 µM unless noted
[12] = tested on: LOX IMVI melanoma; details: 10 µM unless noted
[13] = tested on: SK-MEL-28 melanoma; details: 10 µM unless noted
[14] = tested on: SN12C renal; details: 10 µM unless noted
[15] = tested on: NCI/ADR-RES ovarian; details: 10 µM unless noted
[16] = tested on: SW-620 colon; details: 10 µM unless noted
[17] = tested on: MCF7 breast; details: 10 µM unless noted
[18] = tested on: HCT-116 colon; details: 10 µM unless noted
[19] = tested on: HCC-2998 colon; details: 10 µM unless noted
[20] = tested on: KM12 colon; details: 10 µM unless noted

Measured: growth

O=C(Nc1ccc(S(=O)(=O)F)cc1)Oc1ccccc1
inactive: [1] 97.8% | [2] 102% | [3] 102% | [4] 103% | [5] 104% | [6] 102% | [7] 104% | [8] 111% | [9] 104% | [10] 93.4% | [11] 96.3% | [12] 95.1% | [13] 99.2% | [14] 104% | [15] 103% | [16] 97% | [17] 91.6% | [18] 116% | [19] 110% | [20] 102%

CC(/C=N/N=C(N)N)=N/N=C(N)N
inactive: [1] 95.3% | [2] 66.2% | [3] 70.4% | [4] 93.9% | [5] 102% | [6] 72.9% | [7] 73.9% | [8] 113% | [9] 98% | [10] 108% | [11] 107% | [12] 88.9% | [13] 96.4% | [14] 94.9% | [15] 74.3% | [16] 98.5% | [17] 98.1% | [18] 83.9% | [20] 73.1%
active: [19] -14.8%

COP(=S)(OC)Oc1ccc(SC)c(C)c1
inactive: [1] 97.7% | [2] 110% | [3] 104% | [4] 111% | [5] 113% | [6] 110% | [7] 94.4% | [9] 105% | [10] 85.9% | [11] 98.9% | [12] 93.3% | [13] 115% | [14] 100% | [15] 100% | [16] 106% | [17] 113% | [18] 103% | [19] 104% | [20] 105%

Nc1nc(N)c(-c2ccc(Cl)c(Cl)c2)c(/C=C/c2ccc(S(=O)(=O)F)cc2)n1
inactive: [1] 106% | [2] 77% | [3] 76.9% | [4] 96.7% | [5] 104% | [6] 97.4% | [7] 80.1% | [8] 76.3% | [9] 77.9% | [10] 65% | [11] 84.6% | [12] 69.1% | [13] 98.1% | [14] 93.1% | [15] 105% | [16] 78.5% | [17] 73.5% | [18] 77.7% | [19] 111% | [20] 86.8%

Cc1cc(CCl)c(C)cc1CCl
inactive: [1] 55.4% | [3] 36.9% | [5] 108% | [6] 41.9% | [8] 62.1% | [9] 75.2% | [10] 66.9% | [11] 70.1% | [12] 28% | [13] 77.7% | [14] 30.9% | [15] 62% | [16] 59.9% | [18] 50.9% | [19] 71.4%
active: [2] 4.86% | [4] 1.11% | [17] 7.03% | [20] -43.7%

OB([O][Hg][c]1ccccc1)[O][Hg][c]1ccccc1
active: [1] -56.2% | [2] -21.4% | [3] -76.6% | [4] -73.5% | [5] -69.8% | [6] -51.2% | [7] -87.7% | [8] -98.3% | [9] -70.3% | [10] -60.4% | [11] -96.7% | [12] -29.2% | [13] -83.2% | [14] -99.6% | [15] -18.2% | [16] -48.9% | [17] -39.4% | [18] -68.4% | [19] -45.5%
inactive: [20] 14.7%

FC(F)=C(F)c1ccccc1
inactive: [1] 103% | [2] 109% | [3] 101% | [4] 108% | [5] 115% | [6] 111% | [7] 103% | [8] 116% | [9] 107% | [10] 104% | [11] 105% | [12] 88.6% | [13] 102% | [14] 112% | [15] 106% | [16] 109% | [17] 96.9% | [18] 103% | [19] 114% | [20] 102%

C[CH2][Pb]([CH2]C)([CH2]C)[O]C(=O)COc1ccccc1
active: [1] -6.75% | [2] 4.05% | [3] -22% | [4] -6.43% | [6] -10.1% | [7] -21.8% | [11] -21.4% | [12] -35.8% | [14] 8.52% | [15] 2.79% | [16] 6.03% | [17] 0.688% | [18] 4.13% | [19] -52% | [20] 1.59%
inactive: [5] 20.1% | [9] 12.4% | [10] 20.3% | [13] 28.3%

C[As](=O)(O)c1ccc(C(=O)O)cc1
inactive: [1] 110% | [2] 112% | [3] 109% | [4] 109% | [5] 102% | [6] 110% | [7] 102% | [8] 102% | [9] 99.2% | [10] 97.9% | [11] 108% | [12] 115% | [13] 106% | [14] 107% | [15] 108% | [16] 105% | [17] 100% | [18] 110% | [19] 116% | [20] 111%

CCCCCCCCCCCCOc1ccc(C(=O)Oc2ccc(CSP3(=O)OCC4OC(n5cnc6c(N)ncnc65)C(F)C4OP(=O)(O)OCC4OC(n5ccc(=O)[nH]c5=O)C(F)C4O3)cc2)cc1 (stereo unspecified)
inactive: [1] 101% | [2] 106% | [3] 89.1% | [4] 103% | [5] 108% | [6] 107% | [7] 24% | [8] 31.4% | [9] 101% | [10] 100% | [11] 109% | [12] 85.9% | [13] 121% | [14] 109% | [15] 102% | [16] 118% | [17] 93.4% | [18] 83.2% | [19] 105% | [20] 106%

C=CC(=O)NC(O)C(Cl)(Cl)Cl (stereo unspecified)
inactive: [1] 105% | [2] 110% | [3] 95.2% | [4] 106% | [5] 115% | [6] 104% | [7] 102% | [8] 92.3% | [9] 97.1% | [10] 102% | [11] 119% | [13] 103% | [14] 109% | [15] 106% | [16] 111% | [17] 105% | [18] 101% | [19] 104% | [20] 106%

CCOc1cc(/C=N\Nc2nnc(C)n2N)c(C)cc1N(CCCl)CCCl
inactive: [3] 13.1% | [4] 27.8% | [5] 38.2% | [6] 28.2% | [7] 34.5% | [9] 25.5% | [13] 37.4% | [14] 17.3% | [15] 10.7% | [16] 10.4% | [18] 12% | [20] 13.8%
active: [1] -20.2% | [2] 4.94% | [8] -5.96% | [10] 7.23% | [11] -47.3% | [12] 1.98% | [17] 9.29% | [19] 3.97%

Cc1cc(N(CCCl)CCCl)ccc1C=Nc1ccc2ccccc2c1
inactive: [1] 60.8% | [2] 26% | [3] 75.5% | [4] 71.5% | [5] 92% | [6] 72.3% | [7] 69% | [8] 37.8% | [9] 79.7% | [10] 77.2% | [11] 74.6% | [12] 82.8% | [13] 102% | [14] 49.7% | [15] 71.2% | [16] 84.9% | [17] 40% | [18] 79.9% | [19] 94.5% | [20] 87.6%

CNC(=O)Oc1cccc(OC)c1
inactive: [1] 101% | [2] 115% | [3] 107% | [4] 115% | [5] 93.3% | [6] 118% | [7] 111% | [8] 112% | [9] 112% | [10] 109% | [11] 109% | [12] 100% | [13] 111% | [14] 93.3% | [15] 106% | [16] 111% | [17] 101% | [18] 103% | [19] 105% | [20] 112%

CC(=O)[O][Hg][c]1nc2c(c(=O)n(C)c(=O)n2C)n1C
active: [12] -28.5%
inactive: [1] 106% | [2] 98.8% | [3] 102% | [4] 107% | [5] 102% | [6] 110% | [7] 104% | [8] 98% | [9] 107% | [10] 93.7% | [11] 90.8% | [13] 90.1% | [14] 104% | [15] 114% | [16] 71.1% | [17] 73.3% | [18] 99.9% | [19] 131% | [20] 96.6%

COC(=O)C1CC2c3ccccc3C1c1ccccc12 (stereo unspecified)
inactive: [1] 111% | [2] 104% | [3] 104% | [4] 119% | [5] 122% | [6] 107% | [7] 101% | [8] 97.8% | [9] 91.2% | [10] 66.4% | [11] 94% | [12] 94.7% | [13] 109% | [14] 97.7% | [15] 105% | [16] 106% | [17] 96.5% | [18] 106% | [19] 107% | [20] 113%

O=C1NC2(CCNCC2)Nc2ccccc21
inactive: [1] 100% | [2] 110% | [3] 107% | [4] 108% | [5] 120% | [6] 106% | [7] 114% | [8] 85.7% | [9] 113% | [10] 88.5% | [11] 114% | [12] 102% | [13] 116% | [14] 99.1% | [15] 109% | [16] 102% | [17] 107% | [18] 100% | [19] 103% | [20] 105%
